{"source": "PubChem BioAssay AID624256", "about": "(NMMLSC, 2012)", "note": "Hit rate of the full screen: of about 360,000 compounds, about 3,700 (1%) were called active. About 2% were inconclusive and are not listed.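 The calls were made as follows: active = normalized GFP-positive differentiation at or above the plate's own cutoff, the solvent-only control mean plus 3 SD; inconclusive = no clear call, values can overlap the other calls; inactive = the rest.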 What follows is part of a selection rich in actives, with near analogues and random picks from the rest.", "data": [{"assay": "HoxA9-arrested leukemia cell differentiation promoters – flow cytometry, MLPCN library, primary screen (AID 624256);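 as to GFP+ MAC1+ double positive: cells exposed to compound for four days before flow analysis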;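 as to normalized GFP-positive differentiation: cells exposed to compound for four days before flow analysis; 0% = DMSO wells and 100% = fulvestrant positive control at 5 µM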", "conditions": "ER-HoxA9 myeloid progenitors, lysozyme-GFP differentiation, at 10 µM; GFP+ MAC1+ double positive: measured here: differentiation confirmed by MAC1 staining, stronger effect = higher value; normalized GFP-positive differentiation: stronger effect = higher value", "units": {"GFP+ MAC1+ double positive": "%"}, "values": [{"smiles": "CC(C)(C)C1C/C(=C/c2ccco2)C(=O)/C(=C/c2ccco2)C1", "note": "(stereo unspecified)", "GFP+ MAC1+ double positive": 0.5, "normalized GFP-positive differentiation": "92.8% (active)"}, {"smiles": "CSc1ccc(CN2CCC2(C)C(=O)Nc2ccc(C)c(O)c2)cc1", "note": "(stereo unspecified)", "GFP+ MAC1+ double positive": 0.4, "outcome": "inactive"}, {"smiles": "O=C(CCC(=O)Nc1ccccc1)N/N=C/c1ccccc1F", "GFP+ MAC1+ double positive": 0.1, "outcome": "inactive"}, {"smiles": "CCc1nc2ccc(C(=O)NC3CCN(Cc4ccccc4)CC3)cn2c1N(CC)CCOC", "GFP+ MAC1+ double positive": 1.3, "outcome": "inactive"}, {"smiles": "CCc1noc(C)c1C(=O)N1CCCC(N2CCN(c3ccc(F)cc3)CC2)C1", "note": "(stereo unspecified)", "GFP+ MAC1+ double positive": 5.3, "normalized GFP-positive differentiation": "46.7% (active)"}, {"smiles": "CCOC(=O)[C@]12CCCC=C1N(CCC1=CCCCC1)C(=O)[C@H](CC(=O)N1CCN(C(=O)c3ccco3)CC1)C2", "GFP+ MAC1+ double positive": 2.3, "outcome": "inactive"}, {"smiles": "CCCCCCN1CCN(C2CN(Cc3cn(CCCCCC)nn3)S(=O)(=O)C2)CC1", "note": "(stereo unspecified)", "GFP+ MAC1+ double positive": 0.5, "outcome": "inactive"}, {"smiles": "COc1ccccc1CNC(=O)C1CCN(C(=O)[C@@H]2Cc3ccccc3CN2)CC1", "GFP+ MAC1+ double positive": 4.9, "outcome": "inactive"}, {"smiles": "Cc1ccc(F)c(S(=O)(=O)NC(=O)C2(C)CCN2C(=O)c2ccco2)c1", "note": "(stereo unspecified)", "GFP+ MAC1+ double positive": 0.9, "outcome": "inactive"}, {"smiles": "Cc1ccc(C2CC(c3cccc(NS(C)(=O)=O)c3)=NN2S(C)(=O)=O)cc1", "note": "(stereo unspecified)", "GFP+ MAC1+ double positive": 0.5, "outcome": "inactive"}, {"smiles": "COc1ccc(/C=C(\\C#N)C(=O)NCCCn2ccnc2)cc1", "GFP+ MAC1+ double positive": 0.1, "outcome": "inactive"}, {"smiles": "CCOC(=O)c1c(-c2ccc(-c3ccccc3)cc2)csc1NC(=O)CCC(=O)O", "GFP+ MAC1+ double positive": 0.3, "outcome": "inactive"}, {"smiles": "CCOc1ccc(CCNC(=O)Nc2ccccc2)cc1OCC", "GFP+ MAC1+ double positive": 0.6, "outcome": "inactive"}, {"smiles": "COC(=O)[C@@]12C[C@@H](CC(=O)NCCCCc3ccccc3)C(=O)N(CCc3ccc(OC)c(OC)c3)C1=CCC(C)(C)C2", "GFP+ MAC1+ double positive": 1.6, "outcome": "inactive"}, {"smiles": "Cc1ccc(NC(=O)C(C)OC(=O)Cc2c[nH]c3ccccc23)cc1S(=O)(=O)N1CCOCC1", "note": "(stereo unspecified)", "GFP+ MAC1+ double positive": 1, "normalized GFP-positive differentiation": "9.47% (active)"}, {"smiles": "CC(C)C[C@@H](COCc1ccc(Cl)cc1)N1CCN(C(=O)c2ccc(Cl)cc2Cl)CCC1=O", "GFP+ MAC1+ double positive": 0.8, "outcome": "inactive"}, {"smiles": "O=C(Nc1ccc2sc3ccccc3c(=O)c2c1)c1ccccc1Cl", "GFP+ MAC1+ double positive": 0.3, "normalized GFP-positive differentiation": "12.5% (active)"}, {"smiles": "COc1ccc(NC(=O)N(C)C[C@H]2Oc3ccc(NC(=O)C4CC4)cc3C(=O)N([C@H](C)CO)C[C@@H]2C)cc1", "GFP+ MAC1+ double positive": 1.6, "normalized GFP-positive differentiation": "10.4% (active)"}, {"smiles": "CS(=O)(=O)c1ccc2c(c1)SC1=NC(=O)/C(=C/c3ccco3)C(=N)N12", "GFP+ MAC1+ double positive": 6.9, "outcome": "inactive"}, {"smiles": "CC1(C(=O)NCc2ccccc2)CSCC(=O)N1CCCn1ccnc1", "note": "(stereo unspecified)", "GFP+ MAC1+ double positive": 4.4, "outcome": "inactive"}, {"smiles": "CCOc1ccc(C2C3=C(CCCC3=O)N(CC(=O)O)C3=C2C(=O)CCC3)cc1", "GFP+ MAC1+ double positive": 0.6, "outcome": "inactive"}, {"smiles": "O=C(NCc1ccccc1Cl)C(=O)NCC1CCCN1S(=O)(=O)c1cccs1", "note": "(stereo unspecified)", "GFP+ MAC1+ double positive": 0.7, "outcome": "inactive"}, {"smiles": "Nc1nc(Nc2ccccc2F)nc(NC2CCCCC2)c1[N+](=O)[O-]", "GFP+ MAC1+ double positive": 5.3, "normalized GFP-positive differentiation": "25.3% (active)"}, {"smiles": "O=C(CCC(=O)c1ccccc1)NCc1cccc(C(F)(F)F)c1", "GFP+ MAC1+ double positive": 0.7, "outcome": "inactive"}, {"smiles": "CCN(CC)S(=O)(=O)c1cc(C(=O)Nc2cc(S(=O)(=O)N3CCOCC3)ccc2N2CCCC2)ccc1F", "GFP+ MAC1+ double positive": 0.3, "outcome": "inactive"}, {"smiles": "Nc1ncnc2c1ncn2[C@@H]1O[C@H](C(=O)N2CCCN(Cc3ccccc3F)CC2)[C@@H](O)[C@H]1O", "GFP+ MAC1+ double positive": 1.3, "outcome": "inactive"}, {"smiles": "CCOC(=O)[C@]12CCC=C1N(Cc1ccco1)C(=O)[C@H](CC(=O)NCc1cccc(C(F)(F)F)c1)C2", "GFP+ MAC1+ double positive": 1.6, "outcome": "inactive"}, {"smiles": "CN1CCN(CCC(=O)N/N=C/C=C2\\N(C)c3ccccc3C2(C)C)CC1", "GFP+ MAC1+ double positive": 2.2, "normalized GFP-positive differentiation": "224% (active)"}, {"smiles": "Cc1cccc(C)c1NC(=O)C(c1ccc(C(F)(F)F)cc1)n1c(=O)c(-c2ccco2)nc2ccccc21", "note": "(stereo unspecified)", "GFP+ MAC1+ double positive": 2.6, "outcome": "inactive"}, {"smiles": "COCCNC(=O)C1CCCN(Cc2ccccc2Cl)CC1", "note": "(stereo unspecified)", "GFP+ MAC1+ double positive": 0.5, "outcome": "inactive"}, {"smiles": "O=C(O)c1ccc(NN=CC2=C(N3CCOCC3)/C(=C/c3ccccc3)CC2)cc1", "GFP+ MAC1+ double positive": 0.1, "outcome": "inactive"}, {"smiles": "CCOC(=O)[C@]12CCCC=C1N(CCC1=CCCCC1)C(=O)[C@H](CC(=O)NCCCCc1ccccc1)C2", "GFP+ MAC1+ double positive": 2.2, "outcome": "inactive"}, {"smiles": "CCC(C(=O)OC)n1cnc2scc(-c3ccc(C)cc3)c2c1=O", "note": "(stereo unspecified)", "GFP+ MAC1+ double positive": 0.9, "outcome": "inactive"}, {"smiles": "CCOC(=O)C1C(C)C(C(C)(C)C)N(S(=O)(=O)c2ccc(C)cc2)C1c1ccccc1", "note": "(stereo unspecified)", "GFP+ MAC1+ double positive": 2.4, "outcome": "inactive"}, {"smiles": "CCOC(=O)C1=C(CN2CCc3ccccc32)NC(=O)NC1c1cccc([N+](=O)[O-])c1", "note": "(stereo unspecified)", "GFP+ MAC1+ double positive": 1.5, "normalized GFP-positive differentiation": "18.4% (active)"}, {"smiles": "Cc1ccc(S(=O)(=O)NC(=O)COc2ccccc2C)cc1", "GFP+ MAC1+ double positive": 0.4, "outcome": "inactive"}, {"smiles": "Cn1cnc(S(=O)(=O)N2C[C@@H](O)COC[C@@H]3O[C@H](CC(=O)NC4CCC4)CC[C@H]32)c1", "GFP+ MAC1+ double positive": 3.2, "outcome": "inactive"}, {"smiles": "Cc1ccc(C(NC(=O)C2CCN(CCOc3ccc(Cl)cc3Cl)CC2)c2ccccn2)cc1", "note": "(stereo unspecified)", "GFP+ MAC1+ double positive": 1.4, "outcome": "inactive"}, {"smiles": "Cc1cccc(CNC(=O)c2sc(=O)n(Cc3ccccc3C)c2C)c1", "GFP+ MAC1+ double positive": 4.1, "outcome": "inactive"}, {"smiles": "CN[C@H]1C[C@H]2c3cc(Oc4ccccc4C)ccc3CCN2C(=O)[C@H]1[C@H](C)O", "GFP+ MAC1+ double positive": 0.2, "outcome": "inactive"}, {"smiles": "COc1ccc(NC(=O)Cn2nnc(C(=O)NCCc3ccc(OC)c(OC)c3)c2N)cc1", "GFP+ MAC1+ double positive": 1, "outcome": "inactive"}, {"smiles": "OC[C@@H]1CN(Cc2ccncc2)C[C@H](n2cnc3c(N4CCN(c5ccccc5)CC4)ncnc32)O1", "GFP+ MAC1+ double positive": 1.1, "outcome": "inactive"}, {"smiles": "O=C(Cn1cc(-c2nnnn2-c2ccc(Cl)cc2)c(=O)c2ccccc21)c1ccccc1", "GFP+ MAC1+ double positive": 7.2, "normalized GFP-positive differentiation": "37.5% (active)"}]}]}
